PubChem BioAssay
Several values for one entry are separate records, joined by “and”; a condition that tells them apart may be missing. Equal values may be shown once. Records with an inconclusive call do not appear. The source holds several records for some structures; these can differ, active in one and inactive in another. Activity calls are given as the source filed them.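 How the source made its calls, unless noted: active means normalized viability below 100% at a tested concentration; inactive means the rest.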 Where a SMILES comes first, the peptide text is derived from it. [ ]: non-standard residue; d: D form. The star is where a group is joined. Sta = CC(C)C[C@H](N)[C@@H](O)CC(=O)O; Isovaleryl = CC(C)CC(=O)*

Key:
[1] = liver-stage malaria parasite growth inhibition, primary screen, cell-based, HepG2, luciferase luminescence, HepG2 viability (AID 624349; in the data active means parasite load remaining mostly below about 12%, no sharp cut-off; inactive means mostly above about 10%;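 further: 100% = mean of DMSO negative control wells on the same plate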); details: P. berghei liver stage in HepG2, luciferase luminescence, concentration not given here; parasite load remaining: stronger effect = lower value; viability: measured here: HepG2 viability without parasites
[2] = stimulators of nuclear beta-catenin in C2C12, primary screen, imaging, WNT3A-conditioned medium, mouse C2C12, NPC library (AID 1117326; in the data active means nuclear beta-catenin stimulation mostly above about 4.2%, no sharp cut-off; inactive means mostly below about 10%); details: stronger effect = higher value
[3] = stimulators of insulin release from INS-1E, primary screen, cell-based, 5 mM glucose, NPC library (AID 1117329;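 active means compound raises insulin release from rat beta cells at 5 mM glucose, no numeric limit stated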); details: rat INS-1E insulin secretion, at 10 µM, stronger effect = higher value
[4] = growth inhibition of GSK3B-pretreated HCT116 cells – cell-based, CellTiter-Glo, 0.2 to 20 µM (AID 1117336;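 active means compounds lowering colon cancer cell viability after pretreatment blocking the GSK3B kinase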); details: HCT116 viability after GSK3B inhibitor, at 20 µM, stronger effect = higher value
[5] = inhibition of endothelial tube formation, primary screen, imaging, VEGF stimulated, CD31 staining, tube area, NPC library (AID 1117340;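 active means compound that reduces growth-factor-driven endothelial tube area in a mixed cell culture, no cutoff stated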); details: VEGF-stimulated ADSC/ECFC co-culture, at 10 µM, stronger effect = higher value
[6] = glucagon-like peptide 1 release enhancers, primary assay, NCI-H716 cell line, NPC library (AID 1117341;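 active means compound raises GLP1 secretion from the human gut endocrine cells, with no numeric limit stated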); details: NCI-H716 cells, at 10 µM, stronger effect = higher value
[7] = HCT116 colon cancer cell growth inhibition, primary screen, CellTiter-Glo luminescence, NPC library (AID 1117342;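 active means compounds that lower survival of HCT116 colon cancer cells in the luminescence readout, no numeric limit stated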); details: at 20 µM (top of the series)
[8] = CellTiter-Glo luminescent readout of SW480 viability loss, NPC library primary (AID 1117343;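 active means compounds that lower viability of the colon cancer cells in the luminescence readout, with no numeric limit stated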); details: CellTiter-Glo luminescence; at 20 µM (top of the series) unless noted
[9] = decreased DLD-1 cellular survival, CellTiter-Glo luminescent readout, NPC compound collection, primary HTS (AID 1117346;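 active means compounds that lower survival of DLD-1 colon cancer cells in the luminescence readout, no cutoff given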); details: DLD-1 viability, CellTiter-Glo luminescence; at 20 µM (top of the series)
[10] = growth inhibition of DIPG glioma cells, dose response, cell-based, SU-DIPG-XVII, MIPE5.0, CellTiter-Glo, qHTS (AID 1347060; cut-off not given, nearly all actives have AC50 up to about 26 µM;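 on AC50: cells exposed to compound for 48 hours before viability readout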); details: SU-DIPG-XVII viability, CellTiter-Glo ATP luminescence
[11] = growth inhibition of DIPG glioma cells, dose response, cell-based, SU-DIPG-XIII, MIPE4.0, CellTiter-Glo, qHTS (AID 1347061; cut-off not given, nearly all actives have AC50 up to about 37 µM;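 further: cells exposed to compound for 48 hours before readout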); details: SU-DIPG-XIII viability, CellTiter-Glo ATP luminescence
[12] = growth inhibition of DIPG glioma cells, dose response, cell-based, JHH-DIPG-1, MIPE4.0, CellTiter-Glo, qHTS (AID 1347062; cut-off not given, nearly all actives have AC50 up to about 27 µM;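 on AC50: cells exposed to compound for two days before readout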); details: JHH-DIPG-1 viability, CellTiter-Glo ATP luminescence
[13] = viability loss in pontine glioma line – cell-based, SU-DIPG-XXV, MIPE5.0, CellTiter-Glo, qHTS, dose response (AID 1347065; cut-off not given, nearly all actives have AC50 up to about 26 µM;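 further: cells exposed to compound for 48 hours before ATP readout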); details: CellTiter-Glo ATP luminescence
[14] = SU-DIPG-VI glioma cell viability, MIPE4.0 library, CellTiter-Glo luminescence, qHTS (AID 1347066; cut-off not given, nearly all actives have AC50 up to about 30 µM;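 further: cells exposed to compound for 48 hours before readout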); details: CellTiter-Glo ATP luminescence
[15] = SU-DIPG-XXV glioma cell viability, MIPE5.0 library, qHTS (AID 1347068; cut-off not given, nearly all actives have IC50 up to about 30 µM)
[16] = sensitizers of A549 cells to miR-34 induction, primary screen, imaging, A549 dox-inducible miR-34, nuclei and caspase counts (AID 1347080;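 active means compounds whose cell count with miR-34 switched on is under 0.7 times the count with it off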); details: A549 miR-34 inducible, Hoechst nuclei count, 48 h
[17] = survival rescue of mitochondrial mutant cells in low glucose, primary screen, MELAS cybrids, Rieske KO mouse fibroblasts, CellTiter-Glo (AID 1508586;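 active means mean z-score across replicates of 1.96 or higher in either the MELAS or the Rieske mutant cell line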;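 further: z relative to plate mean and SD of compound and empty wells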)
[18] = ovarian cancer cell viability with rucaparib, profiling panel, oncology-focused library, rucaparib conditional (AID 1508598); details: patient-derived ovarian cancer cells, CellTiter-Glo viability, 144 h, stronger effect = lower value
[19] = viability rescue of complex I mutant cybrids, primary screen, cell-based, galactose medium, ATP luminescence (AID 1645843;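 active means z-score of at least 1.8 in each of two replicates, scored against plate mean and spread of sample wells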;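 further: positive z means more ATP and so rescue of galactose-driven cybrid death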); details: complex I mutant cybrid cells, 72 h, stronger effect = higher value
[20] = test system: Aerobactin synthetase IucA (Klebsiella pneumoniae); test: IucA aerobactin synthetase inhibitors, biochemical, Tocris library, absorbance (AID 1345561; call rule not given here;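 further: 100% = enzyme without compound and 0% = no enzyme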); details: purified IucA enzyme assay, absorbance (OD) read-out; stronger effect = lower value;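 tested at 8 µM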
[21] = stronger effect = lower value, cell number ratio, induced over uninduced
[22] = measured here: relative caspase fold change +Dox/-Dox
[23] = measured here: total cells with miR-34 induction, stronger effect = lower value
[24] = measured here: total cells without miR-34 induction
[25] = MELAS cybrid survival, CellTiter-Glo 48 h, stronger effect = higher value
[26] = Rieske KO mouse fibroblast survival, CellTiter-Glo 72 h
[27] = at 0.000305 µM, OCI-C5x cells, with rucaparib 10 µM, 100% = cells with rucaparib alone
[28] = at 0.000305 µM, OCI-C5x cells, without rucaparib
[29] = at 0.000305 µM, OCI-P5x cells, with rucaparib 20 µM, 100% = cells with rucaparib alone
[30] = at 0.000305 µM, OCI-P5x cells, without rucaparib
[31] = at 0.00122 µM, OCI-C5x cells, with rucaparib 10 µM, 100% = cells with rucaparib alone
[32] = at 0.00122 µM, OCI-C5x cells, without rucaparib
[33] = at 0.00122 µM, OCI-P5x cells, with rucaparib 20 µM, 100% = cells with rucaparib alone
[34] = at 0.00122 µM, OCI-P5x cells, without rucaparib

CC(C)CC(=O)N[C@H](C(=O)N[C@H](C(=O)N[C@@H](CC(C)C)[C@@H](O)CC(=O)N[C@@H](C)C(=O)N[C@@H](CC(C)C)[C@@H](O)CC(=O)O)C(C)C)C(C)C (Isovaleryl-VV[Sta]A[Sta]-OH)
-0.328: z-score [17, 26]
8480 and 5040: cell count [16, 24]
inactive: parasite load remaining [1] 101% | nuclear beta-catenin stimulation ([2]; at 10 µM) -1.6% | insulin secretion stimulation [3] 4.9% | viability decrease [4] -3.4% | tube area decrease [5] -25.1% | GLP1 secretion stimulation [6] 0.5% | inhibition of viability [7] 4% | viability decrease (inhibition) [8] -0.3% | outcome [10] | outcome [11] | outcome [12] | outcome [13] | outcome [14] | outcome [15] | fold change [16, 21] 0.91 and 1.02 | z-score [17, 25] -1.11
7720 and 5130: cell count [16, 23]
102%: viability [1]
-0.3%: nuclear beta-catenin stimulation ([2]; stimulation, at 2 µM)
1.28 and 1.09: fold change [16, 22]
active: viability decrease (inhibition) [9] 13%

CCN(CC)CCNC(=O)c1c(C)[nH]c(/C=C2\C(=O)Nc3ccc(F)cc32)c1C
inactive: nuclear beta-catenin stimulation ([2]; at 10 µM) 0.3% | GLP1 secretion stimulation [6] 18.2% | fold change [16, 21] 0.916 | viability [18, 27] 110% | viability [18, 28] 107% | viability [18, 31] 114% | viability [18, 32] 102% | viability ([18]; at 0.00488 µM, OCI-C5x cells, with rucaparib 10 µM, 100% = cells with rucaparib alone) 113% | viability ([18]; at 0.00488 µM, OCI-C5x cells, without rucaparib) 108% | viability ([18]; at 0.0195 µM, OCI-C5x cells, with rucaparib 10 µM, 100% = cells with rucaparib alone) 115% | viability ([18]; at 0.0781 µM, OCI-C5x cells, with rucaparib 10 µM, 100% = cells with rucaparib alone) 118% | viability ([18]; at 0.0781 µM, OCI-C5x cells, without rucaparib) 111% | viability ([18]; at 0.313 µM, OCI-C5x cells, with rucaparib 10 µM, 100% = cells with rucaparib alone) 123% | viability ([18]; at 0.313 µM, OCI-C5x cells, without rucaparib) 113% | viability ([18]; at 1.25 µM, OCI-C5x cells, with rucaparib 10 µM, 100% = cells with rucaparib alone) 126% | viability ([18]; at 1.25 µM, OCI-C5x cells, without rucaparib) 117% | viability ([18]; at 1.25 µM, OCI-P5x cells, without rucaparib) 104% | z-score [19] -1
1.17: fold change [16, 22]
715: cell count [16, 23]
-2%: nuclear beta-catenin stimulation ([2]; stimulation, at 2 µM)
active: insulin secretion stimulation [3] 47.3% | viability decrease [4] 108% | tube area decrease [5] 103% | inhibition of viability [7] 110% | viability decrease (inhibition) [8] 127% | viability decrease (inhibition) [9] 93.4% | AC50 [10] 7.42 µM | AC50 [11] 38.2 µM | AC50 [12] 10.8 µM | AC50 [13] 4.17 µM | AC50 [14] 21.5 µM | viability [18, 29] 84% | viability [18, 30] 93.8% | viability [18, 33] 98.6% | viability [18, 34] 88.3% | viability ([18]; at 0.00488 µM, OCI-P5x cells, with rucaparib 20 µM, 100% = cells with rucaparib alone) 96.3% | viability ([18]; at 0.00488 µM, OCI-P5x cells, without rucaparib) 97.4% | viability ([18]; at 0.0195 µM, OCI-C5x cells, without rucaparib) 99.1% | viability ([18]; at 0.0195 µM, OCI-P5x cells, with rucaparib 20 µM, 100% = cells with rucaparib alone) 98.7% | viability ([18]; at 0.0195 µM, OCI-P5x cells, without rucaparib) 95.9% | viability ([18]; at 0.0781 µM, OCI-P5x cells, with rucaparib 20 µM, 100% = cells with rucaparib alone) 95% | viability ([18]; at 0.0781 µM, OCI-P5x cells, without rucaparib) 99.9% | viability ([18]; at 0.313 µM, OCI-P5x cells, with rucaparib 20 µM, 100% = cells with rucaparib alone) 93.2% | viability ([18]; at 0.313 µM, OCI-P5x cells, without rucaparib) 99.5% | viability ([18]; at 1.25 µM, OCI-P5x cells, with rucaparib 20 µM, 100% = cells with rucaparib alone) 89.1% | viability ([18]; at 5 µM, OCI-C5x cells, with rucaparib 10 µM, 100% = cells with rucaparib alone) 60.6% | viability ([18]; at 5 µM, OCI-C5x cells, without rucaparib) 21.7% | viability ([18]; at 5 µM, OCI-P5x cells, with rucaparib 20 µM, 100% = cells with rucaparib alone) 1.9% | viability ([18]; at 5 µM, OCI-P5x cells, without rucaparib) 12.8%
780: cell count [16, 24]

Cc1[nH]c(=O)c(C#N)cc1-c1ccc2nccn2c1
9290: cell count [16, 24]
inactive: nuclear beta-catenin stimulation ([2]; at 10 µM) -1.8% | insulin secretion stimulation [3] 3% | viability decrease [4] -9.8% | tube area decrease [5] -3.8% | GLP1 secretion stimulation [6] -0.6% | inhibition of viability [7] -1.6% | viability decrease (inhibition) [8] 0.1% | viability decrease (inhibition) [9] -7.8% | outcome [10] | outcome [11] | outcome [12] | outcome [13] | outcome [14] | outcome [15] | fold change [16, 21] 0.996 | z-score [19] 0.905
9250: cell count [16, 23]
0.805: fold change [16, 22]
-0.5%: nuclear beta-catenin stimulation ([2]; stimulation, at 2 µM)

CSCC[C@H](NC(=O)[C@H](Cc1c[nH]c2ccccc12)NC(=O)CCNC(=O)OC(C)(C)C)C(=O)N[C@@H](CC(=O)O)C(=O)N[C@@H](Cc1ccccc1)C(N)=O
inactive: nuclear beta-catenin stimulation ([2]; at 10 µM) 0.1% | insulin secretion stimulation [3] 0.8% | viability decrease [4] -19% | tube area decrease [5] 5.2% | GLP1 secretion stimulation [6] 0.3% | inhibition of viability [7] -11.9% | viability decrease (inhibition) [8] 23.6% | viability decrease (inhibition) [9] -23.3% | outcome [10] | outcome [12] | outcome [13] | outcome [14] | outcome [15]
active: AC50 [11] 0.935 µM
1.3%: nuclear beta-catenin stimulation ([2]; stimulation, at 2 µM)

CNCCC(Oc1ccccc1OC)c1ccccc1 (centres undefined)
99.6% and 98.5%: viability [1]
0.5%: nuclear beta-catenin stimulation ([2]; stimulation, at 2 µM)
inactive: parasite load remaining [1] 99.2% and 34.1% | nuclear beta-catenin stimulation ([2]; at 10 µM) -0.2% | insulin secretion stimulation [3] 8% | viability decrease [4] -108% | tube area decrease [5] 0.4% | GLP1 secretion stimulation [6] 1.3% | inhibition of viability [7] 1.93% | viability decrease (inhibition) [8] 16.6% | viability decrease (inhibition) [9] -38.2% | remaining activity [20] 107% | z-score [17, 25] -0.579 and 0.865 | z-score [19] -0.245 and -0.495 and 0.12
-0.0039 and 1.57: z-score [17, 26]

CS(=O)(=O)CCNCc1ccc(-c2ccc3ncnc(Nc4ccc(OCc5cccc(F)c5)c(Cl)c4)c3c2)o1
3150 and 8630: cell count [16, 24]
1.01 and 1.28: fold change [16, 22]
2.46 (active) and -0.221 (inactive): z-score [17, 25]
inactive: parasite load remaining [1] 44.4% | nuclear beta-catenin stimulation ([2]; at 10 µM) 31.2% | insulin secretion stimulation [3] 1.35% | GLP1 secretion stimulation [6] 2.8% | fold change [16, 21] 0.964 and 0.914 | viability [18, 27] 113% and 103% | viability [18, 28] 123% and 111% | viability [18, 31] 107% and 123% | viability [18, 32] 123% and 115% | viability [18, 34] 104% and 107%
3040 and 7890: cell count [16, 23]
-0.2%: nuclear beta-catenin stimulation ([2]; stimulation, at 2 µM)
102% (inactive) and 98.6% (active): viability [18, 30]
0.803 and 1.5: z-score [17, 26]
active: viability decrease [4] 106% | tube area decrease [5] 110% | inhibition of viability [7] 107% | viability decrease (inhibition) [8] 129% | viability decrease (inhibition) [9] 100% | AC50 [10] 18.6 µM | AC50 [11] 14.8 µM | AC50 [12] 18.7 µM | AC50 [13] 13.2 µM | AC50 [14] 16.6 µM | viability [18, 29] 95.1% and 93.3% | viability [18, 33] 96.9% and 99.7%
101%: viability [1]
